ALDH1A1 block: blocks purified human ALDH1A1 activity. Potency, µM (series often up to 75.3 µM), for the others: top-dose activity, negative = inhibition, hits mostly inhibitors. AID 1030. Purified ALDH1A1, NADH fluorescence, propionaldehyde substrate. P00352. 220,000 compounds, 7.3% hits;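 note: potency is the fitted concentration of half-maximal effect; plate controls were no enzyme wells and a reference inhibitor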
IMPase cell inh: IMPase inhibition in cells. CHO-M1 cells, IP1 accumulation, HTRF TR-FRET ratio. inhibition (IP1 accumulation), % at 46.1 µM. 120,000 tested, under 10 active. AID 901; active = well fitted curve in the direction sought with a large enough effect in the signal ratio, not every such curve was filed as active; inconclusive = small, poorly fitted or top-dose-only effect, or a change in a side signal; inactive = no such curve, though single readings can be large or run the other way; the % refers to the signal ratio;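 note: cells stimulated with carbachol in lithium chloride buffer; plate controls were DMSO basal wells for no effect and reference inhibitor wells for full effect; higher means more IMPase inhibition seen as more IP1 and lower FRET ratio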
Target sequence (P97697 whole entry, looked up): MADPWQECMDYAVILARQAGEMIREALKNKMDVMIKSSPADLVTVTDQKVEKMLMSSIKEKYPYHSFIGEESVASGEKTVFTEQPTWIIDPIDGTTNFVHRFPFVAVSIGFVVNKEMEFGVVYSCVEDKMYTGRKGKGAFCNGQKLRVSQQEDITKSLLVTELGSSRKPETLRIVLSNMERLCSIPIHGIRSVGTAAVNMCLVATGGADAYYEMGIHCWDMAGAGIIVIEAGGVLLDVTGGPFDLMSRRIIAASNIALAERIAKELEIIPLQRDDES
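CHO-M1, 2000 cells/well, cultured 16–30 h; cpd up to 46 uM; carbachol (50 uM solution, stimulation buffer w/ 50 mM LiCl, pH 7.4), 30 min 37C; IP-One TR-FRET, 10 min RT; Ex 320/Em 665, 620; Hill-fit AC50.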
PNC inhibitor: blocks assembly of the perinucleolar compartment; PC3M PTB-GFP, PNC prevalence imaging, 16 h; active compounds read low; activity change (PNC), negative = inhibition, % at 10 µM; 140,000 compounds, 3.1% hits; AID 2417;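 active = readout at or below -70, meaning at least 70% loss of cells showing the perinucleolar compartment, a nuclear body marking cancer cells; inconclusive = readout between -30 and a set limit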;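 note: plate controls were DMSO wells for no effect and camptothecin positive control wells for full effect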
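Read-out is percentage of cells bearing a perinucleolar compartment, from automated 20x imaging of fixed, Hoechst-stained PC3M PTB-GFP cells. Cells were seeded 4 h, then exposed 16 h to compound (23 nl of library stock) in duplicate plates.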
IMPase Li cell: IMPase inhibition in cells with lithium potentiation. CHO-M1 cells, IP1 TR-FRET (IP-One), carbachol + lithium. Potency, µM (series often up to 59.4 µM), for the others: at the highest dose activity, negative = IMPase inhibition, actives largely listed as inhibitors. 210,000 compounds, 0.35% hits. AID 1457; active = well fitted inhibition curve with a large enough effect; inconclusive = small, poorly fitted or top-dose-only effect; inactive = no such curve, though single readings can be large or run the other way;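 note: IP1 builds up when IMPase is blocked and the TR-FRET signal falls; potency is the fitted concentration of half-maximal effect; plate controls were basal vehicle for no effect and high inhibitor control for full effect; nearly all actives have a fitted effect of over 50% in size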
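IP1 accumulation measured by competitive TR-FRET in lysed CHO-M1 cells after 30 min compound exposure at 37C, with a small lithium addition to potentiate weak responses. Hill-equation AC50 from ratio and donor-channel data.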
HPGD inh: blocks human HPGD enzyme activity. P15428. purified HPGD, NADH fluorescence kinetic, PGE2 substrate. Potency, µM, for inactives: at the highest dose activity change, negative = inhibition, actives largely listed as inhibitors. 150,000 compounds, 4.3% hits. AID 894; note: potency is the fitted concentration of half-maximal effect
Target sequence (P15428 whole entry, looked up): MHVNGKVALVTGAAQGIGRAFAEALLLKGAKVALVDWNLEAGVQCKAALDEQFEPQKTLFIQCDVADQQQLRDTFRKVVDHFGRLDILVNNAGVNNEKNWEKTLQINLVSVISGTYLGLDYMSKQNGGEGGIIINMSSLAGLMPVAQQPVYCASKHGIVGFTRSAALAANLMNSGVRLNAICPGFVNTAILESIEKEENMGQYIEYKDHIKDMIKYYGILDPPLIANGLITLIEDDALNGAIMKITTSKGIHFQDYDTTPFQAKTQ
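NADH formation kinetics: reaction with 30 uM PGE2 and 1 mM NAD+ (final), 20 nM enzyme, Tris-HCl pH 8 with Tween 20, after 15 min compound preincubation at room temperature. Fluorescence change, last versus first of five reads.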
Numbers without * were called inactive; u = inconclusive; x = not tested or not shown; [ ] = another dose, or the depositor's remark. Only some compounds are listed: those with a hit (about 11% of all), similar ones and a draw of the others. Unless noted, calls come from the whole dose curve; as a rule, active = well fitted inhibition curve with a large enough effect (not every such curve was filed as active); inconclusive = small, poorly fitted or top-dose-only effect, or another doubt; inactive = no such curve, though single readings can be large or run the other way. Unless noted, % is set by controls: 0 for no effect and ±100 for the full control effect.

SMILES	ALDH1A1 block	IMPase cell inh	PNC inhibitor	IMPase Li cell	HPGD inh
Fc1ccccc1NC(=S)NNc1ncc(C(F)(F)F)cc1Cl	2.2µM*	3	-16	20%[38.3 µM]	-25%
CCCCOc1ccccc1NC(=O)CC1SC(=NCC)N(CC)C1=O (configuration not stated)	-1%	5	u	27%[38.3 µM]	-8%
CCOC(=O)c1[nH]c(C)c(C(=O)N2CCN(C(=O)c3ccco3)CC2)c1C	-5%	-7	-100*	8%	-7%
COc1ccc(CC(=O)N2CC(=O)N(CCc3ccccc3)C(=O)C2)cc1	10µM*	-4	-28	4%[38.3 µM]	-16%
COCCNc1nc(-c2cc(C)c(C)cc2C)cs1	u	x	x	6%	x
CCN(CC)Cc1cc(C(C)=O)ccc1OCC(C)C	1.1µM*	0	-24	9%[38.3 µM]	-3%
Oc1ccc(CN2CCCc3ccccc32)c2cccnc12	10µM*	14	u	14%[38.3 µM]	-9%
CN(C)CCCN(C(=O)CCOc1ccccc1)c1nc2c(F)cccc2s1	3.2µM*	x	x	-1%	x
CC(=O)Nc1ccc(OC(=O)c2ccc(Cl)cc2)cc1	-4%	x	-80*	-6%	-15%
O=C(CSc1nc2scc(-c3ccccc3)c2c(=O)[nH]1)NC1CCCCC1	2%	x	x	u	x
C/C(CC(=O)Nc1ccc(C)c(Cl)c1)=N\NC(=O)Cc1ccccc1	u	x	27	-7%	-14%
CCCc1nc2ccccc2n2c(-c3cccc(C)c3)c3c(=O)n(C)c(=O)n(C)c3c12	x	7	x	x	x
CCOC(=O)CC1=NN(c2ccccc2)C(=O)/C1=C\c1ccc(N(C)C)cc1	5µM*	x	31	11%	-26%
CCOC(=O)C1CCN(C2CC(=O)N(c3ccc(OCC)cc3)C2=O)CC1 (configuration not stated)	28µM*	u	u	-2%	4%
O=C1C=CC2(OCCCO2)C(Br)=C1	4%[13.5 µM]	x	x	x	x
CCOCCCNC(=O)/C(C#N)=C/c1ccc(C(=O)OC)cc1	u	x	x	7%	x
O=C(CCCn1c2ccccc2c(=O)c2ccccc21)Nc1cccc(Cl)c1	x	-7	x	x	x
O=C(O)C1CCCCN1S(=O)(=O)c1ccc(Cl)s1 (configuration not stated)	16µM*	-3	-15	-16%[38.3 µM]	-10%
Cc1nn2c(NCCOCCO)c3c(nc2c1-c1ccccc1)CCCC3	32µM*	3	88	-6%[38.3 µM]	-15%
C=CCOC(=O)N[C@H](c1ccccc1)C(C(C)=O)C(C)=O	5%	x	x	14%	-20%
S=C(NCCN1CCOCC1)N/N=C/c1c2ccccc2cc2ccccc12	-13%	-1	-81*	29%[38.3 µM]	-15%
CCc1ccc(OC(C)C(=O)Nc2c(C(=O)c3ccccc3)oc3ccccc23)cc1 (configuration not stated)	x	-12	x	x	x
CC(C)(C)NC(=O)C(c1ccc(O)cc1)N(C(=O)Cn1nnc(-c2ccc(F)cc2)n1)c1ccccc1F (configuration not stated)	3%	x	x	6%	x
COc1cccc(NC(=O)c2sc3nc(C)c(C(=O)Nc4ccc(C)cc4C)c(-c4cccs4)c3c2N)c1	x	-9	x	x	x
O=S(=O)(CC(CN1CCCC1)N1CCCC1)c1ccc2ccccc2c1 (configuration not stated)	u	-6	-100*	9%	-11%
SMILES	ALDH1A1 block	IMPase cell inh	PNC inhibitor	IMPase Li cell	HPGD inh
CC(C(=O)NC(=O)NCc1ccccc1)N1C(=O)c2ccccc2C1=O (configuration not stated)	11%	-8	3	21%[38.3 µM]	-1%
Cc1ccc(S(=O)(=O)N/N=C2/CCCCC2C2CCCCC2)cc1[N+](=O)[O-] (configuration not stated)	35µM*	x	-26	1%	-10%
Cc1cc(C(=O)CSc2nnnn2C)c(C)n1-c1ccc2c(c1)OCCO2	u	-8	32	42%[38.3 µM]	25µM*
CCn1ncc(Cl)c1C(=O)Nc1ccncc1	-4%	3	-114*	-2%[38.3 µM]	-17%
CCOc1ccc(C(=O)Nc2ccc3oc(-c4ccc(C)cc4C)nc3c2)cc1Br	x	-1	x	x	x
OCC1(Cc2ccc(Cl)cc2)CCN(Cc2ccc(Oc3ncccn3)cc2)CC1	2%	x	x	19%	x
CS(=O)(=O)N(CC(=O)N1CCCCCC1)Cc1ccc(Cl)cc1	u	0	-107*	7%[38.3 µM]	-2%
O=C(CSc1nccn1-c1ccc(F)cc1)Nc1ccc2c(c1)OCO2	u	0	u	-4%[38.3 µM]	-15%
O=C(Nc1cccc(F)c1)N1CC[C@@]2(CCCN(S(=O)(=O)c3ccccc3)C2)C1	-3%	x	x	1%	-5%
CC1CCCCN1S(=O)(=O)c1ccc(C(=O)Nc2sccc2C(N)=O)cc1 (configuration not stated)	14µM*	8	u	32%[38.3 µM]	28µM*
Clc1ccccc1-c1cc(NCc2ccccc2)ncn1	-14%	x	x	-2%	x
CCN(CC)CCCn1c(-c2ccccc2)nc2c(NCCOC)nc(C)nc21	u	x	x	8%	u
Cc1nn(CCc2nc(-c3ccco3)cs2)c2[nH]c(=O)cc(C(F)(F)F)c12	2.5µM*	-2	u	u	u
COCCCNC(=O)C1CC(=O)N(Cc2ccc(OC)cc2)C1 (configuration not stated)	5%	-7	-2	-3%[38.3 µM]	-1%
CCOC(=O)C1CCN(c2c(NCCCN3CCN(Cc4ccccc4)CC3)c(=O)c2=O)CC1	-4%	7	-11	3%[38.3 µM]	14µM*
Nc1nc2ccc([N+](=O)[O-])cc2s1	u	x	x	9%	-14%
CCOC(=O)N1CCN(c2c(NCc3ccccc3OC)c(=O)c2=O)CC1	u	7	-19	2%[38.3 µM]	16µM*
COc1ccc(C(=O)N2CCC3(CCN(C(=O)Nc4ccccc4)CC3)CC2)cc1	-2%	x	x	-1%	-10%
CCOc1ccc(-c2[nH]ncc2-c2csc(C)n2)c(O)c1	10%	1	-14	x	x
COc1ccc(Nc2nc(Nc3ccc(OC)cc3OC)nc(N3CCOCC3)n2)c(OC)c1	x	1	x	x	x
O=C(Nc1cccc(F)c1)N1CCCC2(CCN(C(=O)c3cc(C(F)(F)F)cc(C(F)(F)F)c3)CC2)C1	2%	x	x	2%	-7%
CCc1cc2cc3c(cc2nc1SCC(=O)Nc1nccs1)OCO3	3%	u	60	13µM*	-10%
O=C(CSc1nnc2scc(-c3ccc(Cl)cc3)n12)NCc1ccc2c(c1)OCO2	-7%	11	-86*	14%[38.3 µM]	-7%

Screening results (PubChem BioAssay)
